Results as given in PubChem BioAssay (NCATS).
Where “and” joins values, the source holds several entries; their conditions need not be identical. Equal values may be shown once. Records with an inconclusive call do not appear. Calls of active or inactive are those of the source. Calls come from the whole dose curve; as a rule, active = well fitted curve in the direction sought with a large enough effect; inconclusive = small, poorly fitted or top-dose-only effect, or another doubt; inactive = no such curve, though single readings can be large; an effect the other way counts as inactive or inconclusive.

Key:
[1] = Viability qHTS for spleen associated tyrosine kinase inhibitor (SYKi) naive MV4-11 cells (AID 1963823); note: nearly all actives have a fitted effect of over 40% in size
Method in brief: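 SYKi-naive MV4-11 AML cells, 500 per well, were exposed to library compounds for 72 hr at 37 C, 5% CO2. Viability was then read by CellTiter-Glo luminescence after 10 min at room temperature.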

[2] = Viability qHTS for spleen associated tyrosine kinase inhibitor (SYKi) drug resistant MV4-11 cells (AID 1963824); note: nearly all actives have a fitted effect of over 35% in size
Method in brief: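 SYK inhibitor-resistant MV4-11 AML cells, 500 per well, added to predispensed compounds and incubated 72 hr at 37 C, 5% CO2. Viability measured by CellTiter-Glo luminescence after 10 min at room temperature.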

[3] = Quantitative highthroughput screen to assess conditional lethalithy of NOMO1 cells grown in RPMI1640 with untreated serum (RPMI+s) (AID 1963876); note: nearly all actives have a fitted effect of over 35% in size;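 for Viability: 100% = DMSO wells and 0% = empty wells without cells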
Method in brief: (§1)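 Each medium arm—HPLM with 10% dialyzed FBS, or RPMI1640 with 5 mM glucose and 10% untreated or dialyzed FBS—was screened against an 11-point, 3-fold compound titration for 48 h at 37 °C, with CellTiter-Glo luminescence as endpoint.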

[4] = Quantitative highthroughput screen to assess conditional lethalithy of NOMO1 cells grown in RPMI1640 with dialyzed fetal bovine serum (RPMI+ds) (AID 1963877); note: nearly all actives have a fitted effect of over 30% in size;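 for Viability: series mostly up to about 46 µM; 100% = DMSO control wells and 0% = empty wells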
Method in brief: as §1

[5] = Quantitative highthroughput screen to assess conditional lethalithy of NOMO1 cells grown in Human Plasma-Like Medium with dialyzed fetal bovine serum (HPLM+ds) (AID 1963878); note: nearly all actives have a fitted effect of over 35% in size;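 for Viability: 100% = DMSO wells and 0% = empty wells on each plate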
Method in brief: as §1

[6] = Quantitative highthroughput screen to assess conditional lethalithy of P12 Ichikawa cells grown in Human Plasma-Like Medium with dialyzed fetal bovine serum (HPLM+ds) (AID 1963879); conditions: Potency: viability; note: nearly all actives have a fitted effect of over 35% in size; for Viability: series mostly up to about 46 µM
Method in brief: as §1

[7] = Quantitative highthroughput screen to assess conditional lethalithy of P12 Ichikawa cells grown in RPMI1640 with dialyzed fetal bovine serum (RPMI+ds) (AID 1963880); conditions: Potency: P12-Ichikawa viability; note: nearly all actives have a fitted effect of over 35% in size;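 for Viability: 100% = DMSO wells and 0% = empty wells on each plate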
Method in brief: as §1

[8] = Quantitative highthroughput screen to assess conditional lethalithy of P12 Ichikawa cells grown in RPMI1640 with untreated serum (RPMI+s) (AID 1963881); conditions: Potency: viability; note: nearly all actives have a fitted effect of over 35% in size;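 for Viability: series mostly up to about 46 µM; 100% = DMSO wells and 0% = empty wells without cells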
Method in brief: as §1

[9] = Quantitative highthroughput screen to assess conditional lethalithy of SEM cells grown in Human Plasma-Like Medium with dialyzed fetal bovine serum (HPLM+ds) (AID 1963882); note: nearly all actives have a fitted effect of over 35% in size; for Viability: series mostly up to about 46 µM
Method in brief: as §1

[10] = Quantitative highthroughput screen to assess conditional lethalithy of SEM cells grown in RPMI1640 with unreated serum (RPMI+s) (AID 1963883); note: nearly all actives have a fitted effect of over 35% in size;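 for Viability: 100% = DMSO wells and 0% = empty wells without cells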
Method in brief: as §1

[11] = Quantitative highthroughput screen to assess conditional lethalithy of SEM cells grown in RPMI1640 with dialyzed fetal bovine serum (RPMI+ds) (AID 1963884); note: nearly all actives have a fitted effect of over 35% in size;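 for Viability: series mostly up to about 46 µM; 100% = DMSO control wells and 0% = empty wells without cells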
Method in brief: as §1

[12] = Cellular viability qHTS for adrenocortical cancer (ACC) cell line SW-13 (AID 1963989); conditions: SW-13 ACC cells viability, CellTiter-Glo, 48 h; activity (max response): hits give low values; note: nearly all actives have a fitted effect of over 65% in size;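 for activity (max response): cells grown in serum-free medium with ITS supplement; % is set by controls: 0 for no effect and ±100 for the full control effect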
Method in brief: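 IC50 and maximal-response values come from four-parameter logistic fits of titration data. SW-13 cells in serum-free medium received compounds (up to 46 uM final) for 48 h before CellTiter-Glo luminescence.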

[13] = Cellular viability qHTS for adrenocortical cancer (ACC) cell line NCI-H295R (AID 1963990); note: nearly all actives have a fitted effect of over 60% in size;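 for activity change, negative = viability loss: 0% = DMSO only wells and -100% = full killing with cytotoxic reference compound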
Method in brief: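 Adrenocortical carcinoma cells, suspended at 300 000 cells/mL in serum-free DMEM plus ITS, rested overnight before pin transfer of compound. After two days' incubation, ATP-dependent luminescence was recorded and curve-fitted.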
Potency is the fitted concentration of half-maximal effect.

CC(C)(C#N)c1cc(Cn2cncn2)cc(C(C)(C)C#N)c1
inactive: Potency [1] | Potency [2] | Potency [3] | Potency [4] | Potency [5] | Potency [6] | Potency [7] | Potency [8] | Potency [9] | Potency [10] | Potency [11] | activity (max response) [12] 5.22% | Potency [13]

O=c1[nH]c(-c2ccc(C(F)(F)F)cc2)nc2c1CSCC2
inactive: Potency [2] | Potency [3] | Potency [4] | Potency [5] | Potency [6] | Potency [7] | Potency [8] | Potency [9] | Potency [10] | activity (max response) [12] -10.8%
active: Potency [1] 2.35 µM

O=C(CCCCCCC(=O)Nc1ccc([C@H]2O[C@@H](CSc3nc(-c4ccccc4)c(-c4ccccc4)o3)C[C@@H](c3ccc(CO)cc3)O2)cc1)NO
active: Potency [1] 16.4 µM | Potency [2] 18400 nM | Potency [3] 9350 nM | Potency [4] 9350 nM | Potency [5] 8330 nM | Potency [6] 4690 nM | Potency [7] 3320 nM | Potency [8] 4690 nM | Potency [9] 7430 nM | Potency [10] 7430 nM | Potency [11] 6620 nM
inactive: activity (max response) [12] -9.54% | activity change, negative = viability loss [13] -23.6% [at 9.17 µM]

CCCCCCCCCCCCCCCCCCCCCCO
inactive: Potency [1] | Potency [2] | Potency [3] | Potency [4] | Potency [5] | Potency [6] | Potency [7] | Potency [8] | Potency [9] | Potency [10] | Potency [11] | activity (max response) [12] -13.9% | Potency [13]

CNC1CCC(N(Cc2cccc(-c3ccncc3)c2)C(=O)c2sc3ccccc3c2Cl)CC1 (configuration not stated)
active: Potency [1] 7.31 µM and 5.25 µM | Potency [2] 5.8 µM and 5.25 µM | Potency [3] 3320 nM | Potency [4] 16600 nM | Potency [5] 1480 nM | Potency [6] 1180 nM | Potency [7] 1660 nM | Potency [8] 2090 nM | Potency [9] 1320 nM | Potency [10] 372 nM | Potency [11] 833 nM | Potency [12] 10 µM | Potency [13] 6.31 µM

C[C@@H](NCCCc1cccc(C(F)(F)F)c1)c1cccc2ccccc12
active: Potency [1] 10.6 µM | Potency [2] 13.3 µM and 7.42 µM | Potency [12] 20.6 µM and 25.1 µM | Potency [13] 5.17 µM and 8.91 µM
inactive: Potency [3] | Potency [4] | Potency [5] | Potency [6] | Potency [7] | Potency [8] | Potency [9] | Potency [10] | Potency [11]

CN(C)c1ccc(C(=O)NCCCCCCC(=O)NO)cc1
active: Potency [1] 0.833 µM | Potency [2] 742 nM | Potency [3] 2960 nM | Potency [4] 2350 nM | Potency [5] 2640 nM | Potency [6] 1480 nM | Potency [7] 1180 nM | Potency [8] 1480 nM | Potency [9] 1320 nM | Potency [10] 1320 nM | Potency [11] 1180 nM | Potency [12] 4.47 µM | Potency [13] 1.41 µM

CN(C)c1ccc(C(=C2C=CC(=[N+](C)C)C=C2)c2ccc(N(C)C)cc2)cc1
active: Potency [1] 0.332 µM | Potency [2] 372 nM | Potency [3] 148 nM | Potency [4] 132 nM | Potency [5] 118 nM | Potency [6] 264 nM | Potency [7] 132 nM | Potency [8] 118 nM | Potency [9] 118 nM | Potency [10] 105 nM | Potency [11] 93.5 nM | Potency [12] 651 nM and 1.58 µM | Potency [13] 920 nM and 2.82 µM

O=C(c1cncc(Br)c1)N1CCC(N2CCCC2)CC1
inactive: Potency [1] | Potency [2] | Potency [3] | Potency [4] | Potency [5] | Potency [6] | Potency [7] | Potency [8] | Potency [9] | Potency [10] | Potency [11] | activity (max response) [12] 1.51% | Potency [13]

CCOC(=O)C(C)Oc1cccc2c(=O)n(CC(=O)Nc3ccc4c(c3)OCCO4)ccc12 (configuration not stated)
inactive: Potency [3] | Potency [4] | Potency [5] | Potency [6] | Potency [7] | Potency [8] | Potency [9] | Potency [10] | Potency [11] | activity (max response) [12] 14.3% | Potency [13]
active: Potency [1] 1.48 µM | Potency [2] 934 nM

Cc1noc(-c2ccc(CSCCC(=O)O)cc2)c1NC(=O)OC(C)c1ccccc1Cl (configuration not stated)
inactive: Potency [1] | Potency [2] | Potency [3] | Potency [4] | Potency [5] | Potency [7] | Potency [8] | Potency [9] | Potency [10] | Potency [11] | activity (max response) [12] -1.37% | Potency [13]
active: Potency [6] 18700 nM

CCN(CC)C(=S)SSC(=S)N(CC)CC
active: Potency [1] 1.57 µM | Potency [2] 1.4 µM and 5.31 µM and 833 nM | Potency [3] 2960 nM | Potency [4] 2960 nM | Potency [5] 3320 nM | Potency [6] 2960 nM | Potency [7] 2960 nM | Potency [8] 2960 nM | Potency [9] 833 nM | Potency [10] 1050 nM | Potency [11] 662 nM | Potency [12] 16.4 µM and 25.1 µM | Potency [13] 44.7 µM

CN(C)Cc1c(C(=O)NCCOc2ccc(C(=O)NO)cc2)oc2ccccc12
active: Potency [1] 326 nM and 296 nM | Potency [2] 259 nM and 235 nM | Potency [3] 4180 nM | Potency [4] 4180 nM | Potency [5] 4180 nM | Potency [6] 2350 nM | Potency [7] 2960 nM | Potency [8] 2090 nM | Potency [9] 1180 nM | Potency [10] 1320 nM | Potency [11] 1480 nM | Potency [12] 1.26 µM | Potency [13] 0.794 µM
